# Reference: PubChem BioAssay (Tox21)
# Records with an inconclusive call do not appear. Entries that show only a call come without a potency. A number with no mark means an inactive call. Active and inactive are the calls of the source. Calls follow the shape of the full dose curve.
# Biological target: Retinoic acid receptor RXR-alpha (Homo sapiens) (UniProt P19793)
# Assay: qHTS assay to identify small molecule agonists of the RXR signaling pathway (AID 1159527); also: nearly all actives have a fitted effect of over 35% in size
# Conditions: HEK293T RXRa-UAS-bla, beta-lactamase ratio, 16 h; series mostly up to 76.8 µM
# Text: U.S. Tox21 Program National Center for Advancing Translational Sciences [NCATS] NIH Chemical Genomics Center [NCGC] U.S. Environmental Protection Agency [EPA] National Institutes of Environmental Health Sciences [NIEHS] National Toxicology Program [NTP] U.S. Food and Drug Administration [FDA] Tox21 Assay Overview: The Retinoid X receptor (RXR), a nuclear hormone receptor expressed in liver, spleen, placenta, epidermis, central nervous system. These receptors are able to form homo and heterodimers with other nuclear receptors and due to this heterodimerizing ability, RXR functions as master regulators producing diverse physiological effects. Three subtypes of RXR exist; alpha, beta and gamma. Retinoid X receptor alpha (RXR-alpha) has potential roles in metabolic signaling pathways, skin alopecia, dermal cysts, cardiac development, insulin sensitization etc. Therefore screening environmental chemicals on RXR-alpha signaling can be used for the studies focused on such therapeutic applications. For quantification of RXR-alpha ligands signaling, GeneBLAzer RXR alpha-UAS-bla HEK 293T (Life Technologies, Carlsbad, CA) cells containing a beta-lactamase reporter-gene under control of Retinoid X receptor-alpha response element were used to screen Tox21 10K library.
# Tox21 Assay Protocol Summary: RXR-alpha HEK 293T cells were dispensed at 2,000 cells/6 uL of assay medium containing 2% charcoal-stripped FBS using a Multidrop Combi (ThermoFisher Scientific, Waltham, MA) dispenser. The assay was performed in black wall/clear-bottom 1536-well plates (Greiner Bio-One North America Inc. Monroe, NC). 9-cis retinoic acid was used as a positive control in the agonist mode screen. After the assay plates were incubated at 37 C and 5% CO2 for 5 hr, 23 nL of compounds dissolved in DMSO, positive controls or DMSO only were transferred to the assay plate by a Pintool station (Kalypsys, San Diego, CA). The assay plates were incubated at 37 C and 5% CO2 for 16 hr. One uL of LiveBLAzer B/G FRET substrate (Life Technologies) was added using a Flying Reagent Dispenser (Aurora Discovery, San Diego, CA) and the plates were incubated at room temperature for 2 hr. Fluorescence intensity (405 nm excitation, 460/530 nm emission) was measured using an Envision plate reader (PerkinElmer, Shelton, CT).
# Potency is read from the fitted curve at half-maximal effect.
# Sequence of Retinoic acid receptor RXR-alpha (Homo sapiens) (P19793 whole entry, looked up): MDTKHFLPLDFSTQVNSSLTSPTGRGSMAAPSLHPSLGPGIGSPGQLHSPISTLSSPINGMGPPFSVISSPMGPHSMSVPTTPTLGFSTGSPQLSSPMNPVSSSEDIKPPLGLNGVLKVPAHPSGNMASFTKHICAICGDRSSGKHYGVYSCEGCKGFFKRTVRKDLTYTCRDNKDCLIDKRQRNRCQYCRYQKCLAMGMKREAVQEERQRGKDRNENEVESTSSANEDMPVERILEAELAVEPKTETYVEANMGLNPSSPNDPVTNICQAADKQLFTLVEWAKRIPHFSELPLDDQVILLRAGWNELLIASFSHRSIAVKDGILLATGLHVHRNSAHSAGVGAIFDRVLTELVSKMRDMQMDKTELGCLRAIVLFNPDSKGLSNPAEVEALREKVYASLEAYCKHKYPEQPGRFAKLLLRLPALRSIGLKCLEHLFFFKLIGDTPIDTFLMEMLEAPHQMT
Compound,Potency,activation
OC(CCN1CCCCC1)(c1ccccc1)c1ccccc1,inactive,
Cc1ccccc1N1CCN(CCc2nnc3n2CCCC3)CC1,inactive,
CC(CC(=O)O)CC(C)(C)C (stereo not given),inactive,
CC(=O)OC(C(=O)c1ccccc1)c1ccccc1 (stereo not given),inactive,
C=C(C)C(=O)OCCCCCCOC(=O)C(=C)C,inactive,
CCCCC(C)C(=O)O (stereo not given),inactive,
COC(/C=C(\C)CCC=C(C)C)OC,inactive,
O=P(O)(O)OCC(O)CO (stereo not given),inactive,
CC(=O)/C=C/c1ccco1,inactive,
NC(=O)C1(N2CCCCC2)CCN(CCCC(=O)c2ccc(F)cc2)CC1,inactive,
CC(C)(c1ccc(Oc2ccc3c(c2)C(=O)OC3=O)cc1)c1ccc(Oc2ccc3c(c2)C(=O)OC3=O)cc1,13.7 µM (active),
CCOC(=O)CCCCCCCCC(=O)OCC,inactive,
CCNC(=O)NCCCOc1cccc(CN2CCCCC2)c1,inactive,
CC(=O)c1ccc(OCC(=O)N2CCCCC2)cc1,inactive,
CC(=O)OC(C)c1ccccc1 (stereo not given),inactive,
O=S1(=O)CCCC1,inactive,
CCC1Nc2cc(Cl)c(S(N)(=O)=O)cc2S(=O)(=O)N1 (stereo not given),inactive,
COc1cccc2sc(N)nc12,inactive,
C=CCOC(=O)c1ccc(C(=O)OCC=C)c(C(=O)OCC=C)c1,inactive,
O=C(O)c1ccccc1C(=O)Nc1ccc(S(=O)(=O)Nc2nccs2)cc1,inactive,

Compound,Potency,activation
CC(=O)OCCCc1ccccc1,inactive,
O=CN1CCOCC1,inactive,
COc1cc(C=O)ccc1OC(=O)C(C)C,inactive,
CC1(N)CCC(C(C)(C)N)CC1 (stereo not given),inactive,
O=C(CN1CCN(Cc2ccc3c(c2)OCO3)CC1)N1c2ccccc2Sc2ccccc21,inactive,
NS(=O)(=O)c1ccc(Cl)c(S(N)(=O)=O)c1,inactive,
O=S(=O)(O)SSS(=O)(=O)O,inactive,
Nc1cc(C(=O)O)ccc1Cl,inactive,
CCCCC(CC)C(=O)OC(C)C (stereo not given),inactive,
FC(F)(F)/C(=N\OCC1OCCO1)c1ccc(Cl)cc1,inactive,
CCCCCCCCCOCC1CO1 (stereo not given),inactive,
COc1cc2c(Nc3ccc(Br)cc3F)ncnc2cc1OCC1CCN(C)CC1,inactive,
C[C@H]1O[C@H](O[C@H]2[C@H](O)[C@@H](O)[C@@H](O[C@H]3[C@H](O)[C@@H](O)[C@H](O)O[C@@H]3CO)O[C@@H]2CO)[C@H](O)[C@@H](O)[C@@H]1N[C@H]1C=C(CO)[C@@H](O)[C@H](O)[C@H]1O,inactive,
CCCCCCCCCCCCCCCCI,,7.13% [at 15.8 µM]
CCC(C)(CCC(C)C)C(=O)[O-].CCC(C)(CCC(C)C)C(=O)[O-].[Zn+2] (stereo not given),inactive,
CCCCC/C=C/CC(=O)OC,inactive,
CCCCOC(=O)C(=O)OCCCC,inactive,
Nc1c(NC/C=C\COc2cc(CN3CCCCC3)ccn2)c(=O)c1=O,,10.6% [at 15.8 µM]
OC[C@@H](O)[C@H](O)[C@@H](O)[C@@H](O)CO,inactive,
CCCCC(CC)COC(=O)c1ccccc1 (stereo not given),inactive,
